Our source for the outcome and AC50 values is PubChem BioAssay (EPA / NIEHS).

Test [1] addresses Luciferin 4-monooxygenase (Photinus pyralis) (UniProt P08659). As to the kind of experiment: CCTE_Simmons_QuantiLum_inhib_2: CCTE's Firefly Luciferase Inhibition Assay, Simmons Lab (AID 2283767). The method in brief:
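Eight-point titrations of each chemical, 5 nM–87.5 uM final in 0.5% DMSO, were run in three biological replicates against recombinant luciferase for 30 min at 37C. Bioluminescence signal loss, read on reagent injection, gave the inhibition endpoint.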

A short description of test [2]: ACEA_AR_agonist_AUC_viability: ACEA Biosciences xCELLigence Real-Time Cell Analysis on Androgen Receptor Agonism for Viability (AID 2283775).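 On AC50: viability read 80 hours after compound addition.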 The method in brief: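 Viability endpoint from xCELLigence impedance in 22Rv1 prostate cells at 80 h. Eight-point series, 100 uM maximum final.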
Test [3] is described as follows: ACEA_AR_antagonist_AUC_viability: ACEA Biosciences xCELLigence Real-Time Cell Analysis on Androgen Receptor Antagonism for Viability (AID 2283776).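 Further: area under impedance growth curve at 80 h after dosing as viability; hits lower the growth signal relative to DMSO meaning cytotoxicity.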 The method in brief: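 22Rv1 human prostate cancer cells were seeded on electrode plates, monitored overnight, then exposed to eight 1:4 dilutions from 100 uM final. Impedance-based growth kinetics at 80 h gave an AUC viability endpoint normalized to DMSO.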

For test [4], the target named is zebrafish Estrogen Receptor (ESR1), esr1 (gene 259252) (UniProt P57717). As to the kind of experiment: ATG_zfER1_XSP1: Attagene TRANS-FACTORIAL Multi-Species (XSP1) HepG2 Assay for zebrafish Estrogen Receptor (ESR1) (AID 2283772). In a few lines:
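Reporter mRNA induction, gauged via RT-PCR/capillary electrophoresis fluorescence relative to DMSO controls, in HepG2 cells transiently carrying GAL4-UAS reporter units; 24 h dosing.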

Test [5] concerns zebrafish Estrogen Receptor (ESR2B), gene 317733. Briefly: ATG_zfER2b_XSP1: Attagene TRANS-FACTORIAL Multi-Species (XSP1) HepG2 Assay for zebrafish Estrogen Receptor (ESR2B) (AID 2283773). The method in brief:
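Multiplexed TRANS format in transfected HepG2 liver cells, chimeric NR-Gal4 from zebrafish ESR2B. 24 h dosing; medium contains 3 nM 6-alpha-fluorotestosterone. mRNA induction by RT-PCR/CE, positive direction vs DMSO.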

The test system of test [6] is frog Estrogen Receptor (ESR2), gene 100174814. Briefly: ATG_frER2_XSP1: Attagene TRANS-FACTORIAL Multi-Species (XSP1) HepG2 Assay for frog Estrogen Receptor (ESR2) (AID 2283774). The method in brief: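 HepG2, transient MRTU transfection (GAL4-UAS reporters, exogenous NR-Gal4 chimeras); 24 h compound exposure; 3 nM 6α-fluorotestosterone co-added; total RNA → RT-PCR → 6-FAM primer extension → HpaI → CE. Positive direction vs DMSO.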

Test [7] deals with chicken Estrogen Receptor (ESR1), ESR1 (gene 396099) (UniProt P06212). Briefly: ATG_chERa_XSP1: Attagene TRANS-FACTORIAL Multi-Species (XSP1) HepG2 Assay for chicken Estrogen Receptor (ESR1) (AID 2283779). The method in brief: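 Read-out: fluorescent reporter mRNA fragments resolved by capillary electrophoresis after RT-PCR and HpaI digestion. Transfected HepG2 cells carried chimeric NR-Gal4 constructs, were dosed 24 h with 3 nM 6-alpha-fluorotestosterone added, and activity was fitted upward relative to DMSO.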

Test [8] relates to zebrafish Androgen Receptor (AR), gene 100005148. Briefly: ATG_zfAR_XSP1: Attagene TRANS-FACTORIAL Multi-Species (XSP1) HepG2 Assay for zebrafish Androgen Receptor (AR) (AID 2283771). The method in brief:
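Gain-of-signal versus DMSO was measured as reporter transcripts quantified by RT-PCR, fluorescent labelling and capillary electrophoresis after 24 h chemical exposure. The cells were HepG2 expressing a chimeric zebrafish AR-GAL4, co-stimulated with 3 nM 6-alpha-fluorotestosterone.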

Test [9] concerns frog Estrogen Receptor (ESR1), gene 398734. As to the kind of experiment: ATG_frER1_XSP1: Attagene TRANS-FACTORIAL Multi-Species (XSP1) HepG2 Assay for frog Estrogen Receptor (ESR1) (AID 2283777). The method in brief:
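Transient MRTU transfection, HepG2 (human liver); 24 h dosing, 3 nM 6α-fluorotestosterone co-added; RNA → RT-PCR → 6-FAM labeling → CE; upward activity vs DMSO.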

Test [10] has as its target Estrogen receptor (Homo sapiens) (UniProt P03372). Briefly: ATG_hERa_XSP1: Attagene TRANS-FACTORIAL Multi-Species (XSP1) HepG2 Assay for human Estrogen Receptor (ESR1) (AID 2283780). In a few lines:
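Reporter transcripts from multiplexed GAL4-UAS units driven by NR-Gal4 chimeras in transiently transfected HepG2 were measured by RT-PCR with capillary electrophoresis 24 h post-dose, with 3 nM 6-alpha-fluorotestosterone present; gain-of-signal relative to DMSO.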

For test [11], the system named is turtle Estrogen Receptor (ESR1), gene 101933533. Briefly: ATG_trERa_XSP1: Attagene TRANS-FACTORIAL Multi-Species (XSP1) HepG2 Assay for turtle Estrogen Receptor (ESR1) (AID 2283781). The method in brief:
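Transfect HepG2 with reporter units → dose chemical 24 h (medium has 3 nM 6-alpha-fluorotestosterone) → isolate RNA, RT-PCR → FAM primer extension, HpaI digest → capillary electrophoresis; gain of signal vs DMSO.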

A short description of test [12]: ArunA_CellTiter_hNC: Viability Assessment in the ArunA Biomedical's Oris Neural Crest (hNC) Cell Migration Assay (AID 2283752). In a few lines:
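Cytotoxicity endpoint run alongside the migration assay: neural crest cells on Matrigel, 60,000 per well, preincubated 16 h at 37C, treated 72 h; CellTiter Aqueous One signal loss relative to DMSO.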

The nature of test [13]: ArunA_CellTiter_hNP: Viability Assessment in the ArunA Biomedical's Oris Neural Crest (hNC) Cell Migration Assay (AID 2283753). The method in brief:
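Viability read with CellTiter 96 Aqueous One after 72 h chemical exposure of human hNP1 neuroprogenitors, which were plated on Matrigel in LIF/bFGF medium 16 h beforehand. Endpoint fitted in positive direction relative to DMSO.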

Test [14] can be described thus: ArunA_Migration_hNP: ArunA Biomedical's Oris Neuroprogenitor (hNP) Cell Migration Assay (AID 2283754). The method in brief:
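Readout is calcein-AM fluorescence (ex494/em517) of cells migrating into the detection zone, relative to DMSO. hNP1 cells (H9-derived) grown on Matrigel behind stoppers 16 h, then stoppers pulled and chemical applied 72 h; cytochalasin D as control.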

Test [15] can be described thus: ArunA_Migration_hNC: ArunA Biomedical's Oris Neural Crest (hNC) Cell Migration Assay (AID 2283755). In a few lines:
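Calcein-AM fluorescence (ex494 nm/em 517 nm) in the stopper-defined detection zone quantifies migration of hNC cells after 72 h chemical exposure; 60,000 cells/well plated on Matrigel with LIF and bFGF, 16 h pre-incubation. DMSO baseline.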

Test [16] can be described thus: ArunA_NOG_NucleusCount: ArunA Biomedical's Neurite Outgrowth (NOG) Assay for Nucleus Count (AID 2283756). In a few lines:
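Viable neuron count, from Hoechst nuclei passing size and intensity gates, imaged at 20x on differentiated H9-derived human neurons. Exposure lasted 48 h from seeding; activity was scored relative to DMSO.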

Test [17] is described as follows: ArunA_NOG_NeuritesPerNeuron: ArunA Biomedical's Neurite Outgrowth (NOG) Assay for Neurites Per Neuron (AID 2283758). The method in brief:
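Differentiated human H9-derived neurons exposed to chemicals for 48 h from seeding, then stained with Hoechst and βIII-tubulin/DyLight 488. Automated imaging counted neurites (processes >10 um) per valid neuron; loss of signal versus DMSO scored.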

Test [18] in a line: ArunA_NOG_BranchPointsPerNeurite: ArunA Biomedical's Neurite Outgrowth (NOG) Assay for Branch Points Per Neurite (AID 2283759). The method in brief:
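Automated image analysis traced neurites (processes >10 um) from valid cell bodies after Hoechst and βIII-tubulin staining. hNN cells from H9 embryonic stem cells, 48 h exposure. Fitted bidirectionally against DMSO.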

Test [19] has as its system zebrafish Estrogen Receptor (ESR2A), gene 317734. As to the kind of experiment: ATG_zfER2a_XSP1: Attagene TRANS-FACTORIAL Multi-Species (XSP1) HepG2 Assay for zebrafish Estrogen Receptor (ESR2A) (AID 2283778). In a few lines: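 Transient transfection of HepG2 (human liver) with MRTU constructs; chemical dosing for 24 h; medium contained 3 nM 6-alpha-fluorotestosterone to partly stimulate AR. RT-PCR/CE fluorescence of reporter transcripts; positive direction vs DMSO.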

Test [20] relates to chicken Androgen Receptor (AR), gene 422165. Briefly: ATG_chAR_XSP1: Attagene TRANS-FACTORIAL Multi-Species (XSP1) HepG2 Assay for chicken Androgen Receptor (AR) (AID 2283768). The method in brief: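 Reporter mRNA read by RT-PCR with fluorescent labelling and capillary electrophoresis 24 h after chemical dosing of transiently transfected HepG2 cells. Chicken AR-Gal4 chimera, partially stimulated with 3 nM 6-alpha-fluorotestosterone; activity fitted upward relative to DMSO.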

“And” between values parts separate entries of the source, which are not always exact repeats. Equal entries are not always repeated. Records with an inconclusive call do not appear. Some compounds were tested as several samples or in several runs, with calls that do not always agree. The source made the active and inactive calls. How the source made its calls: active means hit-call score of the fitted dose curve at least 0.9, where 1 is the maximum; inconclusive means response in the unintended direction; inactive means score below 0.9.

Sequence of chicken Estrogen Receptor (ESR1), ESR1 (gene 396099) (P06212 whole entry, looked up, the tested form may be a part): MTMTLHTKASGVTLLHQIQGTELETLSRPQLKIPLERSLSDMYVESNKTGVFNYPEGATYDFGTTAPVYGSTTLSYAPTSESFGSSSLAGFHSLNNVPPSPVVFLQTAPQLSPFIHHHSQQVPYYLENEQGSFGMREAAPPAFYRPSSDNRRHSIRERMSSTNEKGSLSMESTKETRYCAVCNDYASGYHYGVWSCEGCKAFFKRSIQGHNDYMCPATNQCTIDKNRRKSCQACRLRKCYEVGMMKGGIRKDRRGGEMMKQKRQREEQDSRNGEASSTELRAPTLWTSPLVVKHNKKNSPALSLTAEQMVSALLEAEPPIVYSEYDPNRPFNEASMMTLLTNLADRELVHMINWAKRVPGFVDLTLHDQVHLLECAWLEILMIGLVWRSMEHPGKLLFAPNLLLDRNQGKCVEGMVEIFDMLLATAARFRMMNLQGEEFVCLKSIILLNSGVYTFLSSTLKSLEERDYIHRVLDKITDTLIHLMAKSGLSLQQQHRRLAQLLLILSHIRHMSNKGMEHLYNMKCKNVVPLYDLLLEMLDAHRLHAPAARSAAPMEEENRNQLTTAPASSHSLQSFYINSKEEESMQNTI
Sequence of Luciferin 4-monooxygenase (Photinus pyralis) (P08659 whole entry, looked up): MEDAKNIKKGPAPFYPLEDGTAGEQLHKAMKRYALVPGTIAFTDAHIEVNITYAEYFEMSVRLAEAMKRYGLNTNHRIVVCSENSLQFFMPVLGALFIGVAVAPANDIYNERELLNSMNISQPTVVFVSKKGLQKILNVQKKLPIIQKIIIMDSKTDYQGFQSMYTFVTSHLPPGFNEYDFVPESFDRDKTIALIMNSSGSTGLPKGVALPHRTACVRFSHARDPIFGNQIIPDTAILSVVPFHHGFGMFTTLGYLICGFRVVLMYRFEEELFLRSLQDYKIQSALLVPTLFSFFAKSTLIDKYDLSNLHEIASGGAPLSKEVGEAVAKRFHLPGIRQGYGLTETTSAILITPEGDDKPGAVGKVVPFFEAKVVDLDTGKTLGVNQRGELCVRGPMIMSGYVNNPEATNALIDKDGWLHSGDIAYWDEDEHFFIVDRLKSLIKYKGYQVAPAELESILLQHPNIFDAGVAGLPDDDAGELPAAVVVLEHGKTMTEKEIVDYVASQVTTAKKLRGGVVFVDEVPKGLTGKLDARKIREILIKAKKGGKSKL
Sequence of zebrafish Estrogen Receptor (ESR1), esr1 (gene 259252) (P57717 whole entry, looked up, the tested form may be a part): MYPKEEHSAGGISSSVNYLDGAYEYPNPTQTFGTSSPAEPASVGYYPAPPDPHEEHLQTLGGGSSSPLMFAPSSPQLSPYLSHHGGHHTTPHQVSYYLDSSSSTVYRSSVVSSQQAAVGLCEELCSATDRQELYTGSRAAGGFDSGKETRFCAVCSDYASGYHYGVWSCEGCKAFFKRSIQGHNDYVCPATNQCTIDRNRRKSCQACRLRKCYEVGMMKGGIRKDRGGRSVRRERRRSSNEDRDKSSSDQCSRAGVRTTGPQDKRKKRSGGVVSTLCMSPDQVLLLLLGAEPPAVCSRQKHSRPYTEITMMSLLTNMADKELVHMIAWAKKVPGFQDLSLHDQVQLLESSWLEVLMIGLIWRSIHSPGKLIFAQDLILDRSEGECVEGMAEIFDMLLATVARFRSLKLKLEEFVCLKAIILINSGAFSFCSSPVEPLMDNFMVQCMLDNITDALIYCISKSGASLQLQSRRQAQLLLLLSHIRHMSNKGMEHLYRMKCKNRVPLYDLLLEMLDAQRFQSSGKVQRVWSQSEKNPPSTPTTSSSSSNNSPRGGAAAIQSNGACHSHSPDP
Sequence of Estrogen receptor (Homo sapiens) (P03372 whole entry, looked up, the tested form may be a part): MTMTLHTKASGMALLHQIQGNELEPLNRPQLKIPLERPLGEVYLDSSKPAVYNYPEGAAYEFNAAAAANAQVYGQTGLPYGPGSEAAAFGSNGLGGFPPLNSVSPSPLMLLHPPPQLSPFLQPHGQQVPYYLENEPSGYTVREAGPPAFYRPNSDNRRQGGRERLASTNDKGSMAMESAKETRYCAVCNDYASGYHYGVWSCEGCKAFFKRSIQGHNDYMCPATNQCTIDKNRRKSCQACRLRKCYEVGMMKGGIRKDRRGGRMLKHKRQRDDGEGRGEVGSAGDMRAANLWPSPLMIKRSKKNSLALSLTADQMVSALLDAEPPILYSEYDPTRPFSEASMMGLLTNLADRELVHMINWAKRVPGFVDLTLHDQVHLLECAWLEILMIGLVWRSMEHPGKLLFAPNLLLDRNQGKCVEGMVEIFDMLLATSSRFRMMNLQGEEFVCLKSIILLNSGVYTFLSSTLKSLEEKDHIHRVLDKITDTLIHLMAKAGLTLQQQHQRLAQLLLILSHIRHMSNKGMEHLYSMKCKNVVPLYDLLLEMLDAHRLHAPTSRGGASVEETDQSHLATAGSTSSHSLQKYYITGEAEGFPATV

As to `COc1nn(CSP(=S)(OC)OC)c(=O)s1`, in [1], the outcome was inactive. In addition, the AC50 (as a rule, the concentration at which the activity in the assay is half-maximal) is 78.7 µM (active) in [2] and 92.6 µM (active) in test [3].
Regarding `CCCN(CCOc1c(Cl)cc(Cl)cc1Cl)C(=O)n1ccnc1`, the compound was called inactive in test [1], in test [4], in test [5], in test [6] and in test [7]. The AC50 was 37.3 µM (active) in [2] and 57.1 µM (active) in test [3].
As to `O=S1OCC2C(CO1)C1(Cl)C(Cl)=C(Cl)C2(Cl)C1(Cl)Cl` (stereo not drawn), the compound was called inactive in [8], in [9] and in test [7]. Moreover, the AC50 is 4.8 µM (active) in test [5]; 10 µM (active) in [6]; 23.1 µM (active) in test [2]; 17.2 µM (active) in test [3]; 1.98 µM (active) in [10]; 1.98 µM (active) in test [11].
Consider `Oc1cc(Cl)ccc1Oc1ccc(Cl)cc1Cl`, for which the call in test [12], in [13], in [14], in [15], in test [16] and in [17] was inactive. The call in [18], in test [1], in test [8], in test [4], in test [9] and in test [7] was inactive. Further, the AC50 in [6] is 7.05 µM (active); in [2] it was 17.3 µM (active); in [3], 12.9 µM (active); in test [19] it was 4.96 µM (active); in [11], 5.85 µM (active).
Regarding `COP(=S)(OC)Oc1ccc(SC)c(C)c1`, the result in test [1], in [4] and in test [2] was inactive. In addition, the AC50 in test [5] was 66.9 µM (active); in test [6], 11.8 µM (active); in test [3], 33.5 µM (active); in [9], 5.04 µM (active); in test [19] it was 45.9 µM (active); in test [7], 25.6 µM (active). Further, the AC50 is 26.5 µM (active) in test [10] and 26.6 µM (active) in [11].
As to `O=S(=O)(O)C(F)(F)C(F)(F)C(F)(F)C(F)(F)C(F)(F)C(F)(F)C(F)(F)C(F)(F)F`, the compound was called inactive in test [14], in [15], in test [18], in test [1], in test [5] and in test [2]. In addition, the AC50 in test [16] was 649 nM (active); in test [17] it was 1.02 µM (active); in test [20], 148 µM (active); in test [6], 49.8 µM (active); in test [2] it was 50 µM (active); in [3] it was 31.4 µM (active) and 67.5 µM (active). Further, the concentration at half-maximal activity (AC50) in test [9] is 84 µM (active).
For `COP(=O)(OC)OC=C(Cl)Cl`, the call in [1] and in test [3] was inactive.
As to `CCC(C)Nc1c([N+](=O)[O-])cc(C(C)(C)C)cc1[N+](=O)[O-]` (stereo not drawn), the call in test [13], in test [15], in test [16], in test [18] and in test [2] was inactive. Also, in [3], the concentration at half-maximal activity (AC50) was 36.6 µM (active).
